This is part of a sample that, as a whole, favours compounds with a hit. Of some 83,000 tested, about 20% had one in any assay.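 Results are percent growth after 48 hours of single-concentration exposure. 100 means growth as in untreated cells, lower positive values show inhibition; negative values down to -100 show cell death.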 Calls of active or inactive are those of the source. How the source made its calls: active means growth percent below 10; inactive means the rest.
Assays:
Experiment in all cases: NCI-60 one-dose screen, 48 h (100 = growth as untreated, 0 = no growth, -100 = all killed)
Conditions in all cases: 10 µM unless noted
SR leukemia = test system: SR leukemia
RPMI-8226 leukemia = test system: RPMI-8226 leukemia
OVCAR-8 ovarian = test system: OVCAR-8 ovarian
OVCAR-5 ovarian = test system: OVCAR-5 ovarian
OVCAR-4 ovarian = test system: OVCAR-4 ovarian
SK-OV-3 ovarian = test system: SK-OV-3 ovarian
IGROV1 ovarian = test system: IGROV1 ovarian
HS 578T breast = test system: HS 578T breast
NCI/ADR-RES ovarian = test system: NCI/ADR-RES ovarian

Measured: growth

O=C1Nc2ccccc2/C1=C/c1ccc(OCC(=O)c2ccccc2)cc1
inactive: SR leukemia 101% | RPMI-8226 leukemia 95% | OVCAR-8 ovarian 94.8% | OVCAR-5 ovarian 102% | OVCAR-4 ovarian 96.5% | SK-OV-3 ovarian 102% | IGROV1 ovarian 102% | HS 578T breast 93.9% | NCI/ADR-RES ovarian 98.2%

O=C(O)c1ccc(-n2c(=O)n(-c3cccc(C(F)(F)F)c3)c(=O)c3cc(-c4ccc(F)cc4F)ccc32)cc1
inactive: OVCAR-8 ovarian 13.9% | OVCAR-5 ovarian 24.8% | OVCAR-4 ovarian 31.2% | IGROV1 ovarian 17.8%
active: SR leukemia 8.91% | RPMI-8226 leukemia -7.92% | SK-OV-3 ovarian 2.5% | HS 578T breast -4.81% | NCI/ADR-RES ovarian 3.12%

Cc1csc(/N=C(N)/N=C(\N)c2cccc(C#N)c2)n1
inactive: SR leukemia 30.2% | RPMI-8226 leukemia 87.8% | OVCAR-8 ovarian 85.8% | OVCAR-5 ovarian 106% | OVCAR-4 ovarian 97.2% | SK-OV-3 ovarian 76.3% | IGROV1 ovarian 77.7% | HS 578T breast 83.1% | NCI/ADR-RES ovarian 58.3%

O=C1Nc2ccc(F)cc2/C1=C\C(=O)c1ccc(NS(=O)(=O)c2ccccc2)cc1
inactive: RPMI-8226 leukemia 67.6% | OVCAR-8 ovarian 91.1% | OVCAR-5 ovarian 107% | OVCAR-4 ovarian 93.2% | SK-OV-3 ovarian 112% | IGROV1 ovarian 87.2% | HS 578T breast 110% | NCI/ADR-RES ovarian 96.7%
active: SR leukemia 9.42%

CCc1cc(OC(=O)N2CCN(CCC(C)(COC(C)(C)C)COC(C)(C)C)CC2)ccc1Nc1cc(-c2ccc(-n3cccn3)cc2)[nH]n1
inactive: SR leukemia 37.9% | RPMI-8226 leukemia 60.5% | OVCAR-8 ovarian 84.3% | OVCAR-5 ovarian 89.1% | OVCAR-4 ovarian 60.8% | SK-OV-3 ovarian 105% | IGROV1 ovarian 67% | HS 578T breast 68.2% | NCI/ADR-RES ovarian 74.5%

CN1CCN(Cc2ccc(NC(=O)c3cncc(C#Cc4cnc5ccc(OCC(F)F)nn45)c3)cc2C(F)(F)F)CC1
active: SR leukemia -24.3% | RPMI-8226 leukemia -21.7% | OVCAR-8 ovarian -74.6% | OVCAR-5 ovarian -47.1% | OVCAR-4 ovarian -62.6% | SK-OV-3 ovarian -24.2% | IGROV1 ovarian -53.8% | HS 578T breast -34.1% | NCI/ADR-RES ovarian -28.1%

CCCCSC1=C(Cl)CN(c2ccccc2)C1=O
inactive: SR leukemia 71.5% | RPMI-8226 leukemia 78% | OVCAR-8 ovarian 102% | OVCAR-5 ovarian 98.8% | OVCAR-4 ovarian 107% | SK-OV-3 ovarian 105% | IGROV1 ovarian 106% | HS 578T breast 98.6% | NCI/ADR-RES ovarian 103%

Nn1c(=O)n(-c2cccc(C(F)(F)F)c2)c(=O)c2cc(-c3ccc(F)cc3F)ccc21
inactive: OVCAR-5 ovarian 47.2% | OVCAR-4 ovarian 28.8% | IGROV1 ovarian 20.9%
active: SR leukemia 6.24% | RPMI-8226 leukemia -19.1% | OVCAR-8 ovarian 9.99% | SK-OV-3 ovarian -8.64% | HS 578T breast 0.556% | NCI/ADR-RES ovarian 2.58%

CC(C)[C@H]1c2[nH]c3ccccc3c2C[C@H]2C(=O)N(CCCCCCC(=O)NO)CC(=O)N12
inactive: SR leukemia 33.6% | RPMI-8226 leukemia 58.6% | OVCAR-8 ovarian 60.8% | OVCAR-5 ovarian 81.5% | OVCAR-4 ovarian 99.9% | SK-OV-3 ovarian 95% | IGROV1 ovarian 92.9% | HS 578T breast 74.2% | NCI/ADR-RES ovarian 95.3%

CCc1cc(O)ccc1Nc1cc(-c2ccc(-n3cccn3)cc2)[nH]n1
inactive: SR leukemia 68.9% | RPMI-8226 leukemia 53.5% | OVCAR-8 ovarian 58% | OVCAR-5 ovarian 78.5% | OVCAR-4 ovarian 49% | SK-OV-3 ovarian 87.2% | IGROV1 ovarian 86.4% | HS 578T breast 105% | NCI/ADR-RES ovarian 63.8%

CC(C)(C)OC(=O)Nc1ccc(-c2cccc(Oc3ccc4nnc(Cl)n4n3)c2)cc1
inactive: SR leukemia 36% | RPMI-8226 leukemia 43.2% | OVCAR-8 ovarian 71.3% | OVCAR-5 ovarian 100% | OVCAR-4 ovarian 63.7% | SK-OV-3 ovarian 95.5% | IGROV1 ovarian 98.8% | HS 578T breast 94.5% | NCI/ADR-RES ovarian 70.8%

O=S(=O)(Oc1ccc(-c2cn3ccsc3n2)cc1)c1cccc(C(F)(F)F)c1
inactive: SR leukemia 95.2% | RPMI-8226 leukemia 97.5% | OVCAR-8 ovarian 101% | OVCAR-5 ovarian 107% | OVCAR-4 ovarian 96.5% | SK-OV-3 ovarian 108% | IGROV1 ovarian 107% | HS 578T breast 102% | NCI/ADR-RES ovarian 108%

COc1cc(/C=C2/C(=O)Nc3ccc(Cl)cc32)ccc1OCc1ccc(Cl)cc1
inactive: SR leukemia 41.9% | RPMI-8226 leukemia 100% | OVCAR-8 ovarian 91.2% | OVCAR-5 ovarian 96.7% | OVCAR-4 ovarian 20.3% | SK-OV-3 ovarian 110% | IGROV1 ovarian 77.3% | HS 578T breast 94.1% | NCI/ADR-RES ovarian 88.3%

CCN(CC)c1ccc(/C=N/NC(=O)c2ccc(S(N)(=O)=O)cc2)c(O)c1
inactive: SR leukemia 10.5% | RPMI-8226 leukemia 38.3% | OVCAR-8 ovarian 13.1% | OVCAR-5 ovarian 50% | OVCAR-4 ovarian 32.6% | SK-OV-3 ovarian 32.2% | IGROV1 ovarian 17.6% | HS 578T breast 54.3% | NCI/ADR-RES ovarian 18%

CNc1sc(S(=O)(=O)NC)nc1S(=O)(=O)c1ccc(C)cc1
inactive: SR leukemia 101% | RPMI-8226 leukemia 99.2% | OVCAR-8 ovarian 102% | OVCAR-5 ovarian 92.2% | OVCAR-4 ovarian 108% | SK-OV-3 ovarian 105% | IGROV1 ovarian 95.1% | HS 578T breast 103% | NCI/ADR-RES ovarian 103%

NS(=O)(=O)c1ccc(Nc2nc(N/N=C/c3ccc4c(c3)OCO4)nc(Nc3ccccc3)n2)cc1
inactive: SR leukemia 20% | RPMI-8226 leukemia 54.3% | OVCAR-8 ovarian 49.7% | OVCAR-5 ovarian 90.8% | OVCAR-4 ovarian 55.5% | SK-OV-3 ovarian 65.7% | IGROV1 ovarian 36.6% | HS 578T breast 52% | NCI/ADR-RES ovarian 90.9%

O=C(O)CC1CCN(c2ccc3nnc(Cl)n3n2)CC1
inactive: SR leukemia 110% | RPMI-8226 leukemia 111% | OVCAR-8 ovarian 104% | OVCAR-5 ovarian 97.3% | OVCAR-4 ovarian 108% | SK-OV-3 ovarian 96.2% | IGROV1 ovarian 102% | HS 578T breast 102% | NCI/ADR-RES ovarian 98.6%

N#C/C(=C\c1ccc(-c2ccc(Cl)cc2)o1)C(=O)Nc1ncc(Cc2ccc(Br)cc2)s1
inactive: SR leukemia 16.8% | RPMI-8226 leukemia 64.1% | OVCAR-5 ovarian 42.4% | SK-OV-3 ovarian 70.3%
active: OVCAR-8 ovarian 6.49% | OVCAR-4 ovarian -26.7% | IGROV1 ovarian 7.06% | HS 578T breast -2.91% | NCI/ADR-RES ovarian 8.56%

COc1ccc(C(=NNS(=O)(=O)c2ccc(C)cc2)c2ccccc2)cc1OC
inactive: SR leukemia 111% | RPMI-8226 leukemia 93.6% | OVCAR-8 ovarian 97.5% | OVCAR-5 ovarian 103% | OVCAR-4 ovarian 102% | SK-OV-3 ovarian 107% | IGROV1 ovarian 90.8% | HS 578T breast 104% | NCI/ADR-RES ovarian 96.8%

CC1=Cc2ccccc2OC12C=Cc1ccccc1O2 (stereo unspecified)
inactive: SR leukemia 103% | RPMI-8226 leukemia 104% | OVCAR-8 ovarian 103% | OVCAR-5 ovarian 102% | OVCAR-4 ovarian 105% | SK-OV-3 ovarian 102% | IGROV1 ovarian 69.1% | HS 578T breast 106% | NCI/ADR-RES ovarian 98.6%

CN1CCN(Cc2ccc(NC(=O)c3cncc(C#Cc4cnc5ccc(NCCO)nn45)c3)cc2C(F)(F)F)CC1
inactive: NCI/ADR-RES ovarian 81.1%
active: SR leukemia 4.47% | RPMI-8226 leukemia -15.2% | OVCAR-8 ovarian 1.73% | OVCAR-5 ovarian 5.23% | OVCAR-4 ovarian -9.76% | SK-OV-3 ovarian -10.5% | IGROV1 ovarian -1.21% | HS 578T breast -13.3%

CCOC(=O)c1c(N)c(C#N)cn1Cc1ccc(Cl)cc1Cl
inactive: SR leukemia 26.2% | RPMI-8226 leukemia 83% | OVCAR-8 ovarian 94.4% | OVCAR-5 ovarian 85.5% | OVCAR-4 ovarian 79.3% | SK-OV-3 ovarian 101% | IGROV1 ovarian 63.3% | HS 578T breast 73.4% | NCI/ADR-RES ovarian 61.5%

CCc1cccc2c3c(sc12)C(c1ccc(F)cc1)C(C#N)=C(/N=C/c1ccc(Cl)cc1)O3 (stereo unspecified)
active: HS 578T breast -1.77% | NCI/ADR-RES ovarian 7.87%
inactive: SR leukemia 18.8% | RPMI-8226 leukemia 21.5% | OVCAR-8 ovarian 13.6% | OVCAR-5 ovarian 29.1% | OVCAR-4 ovarian 80.6% | SK-OV-3 ovarian 42.6% | IGROV1 ovarian 29.9%

CN(C)c1ccc(-c2cc(-c3c[nH]c4ccccc34)nc(N)c2C#N)cc1
active: SR leukemia 9.16% | RPMI-8226 leukemia 4.44%
inactive: OVCAR-8 ovarian 25.6% | OVCAR-5 ovarian 48.8% | OVCAR-4 ovarian 69.5% | SK-OV-3 ovarian 30.9% | IGROV1 ovarian 42.2% | HS 578T breast 35.6% | NCI/ADR-RES ovarian 14.9%

O=C(CCl)Nc1ccc(NC(=O)c2cc(Cl)ccc2O)c(Cl)c1
inactive: SR leukemia 21.3% | RPMI-8226 leukemia 49.8% | OVCAR-8 ovarian 48.6% | OVCAR-5 ovarian 121% | OVCAR-4 ovarian 83% | SK-OV-3 ovarian 90.9% | HS 578T breast 86.9% | NCI/ADR-RES ovarian 56.7%
active: IGROV1 ovarian -45.3%

O=C(/C=C/C=C/c1csc(Br)n1)NO
inactive: SR leukemia 60% | RPMI-8226 leukemia 60.7% | OVCAR-8 ovarian 85.7% | OVCAR-5 ovarian 98.2% | OVCAR-4 ovarian 103% | SK-OV-3 ovarian 113% | IGROV1 ovarian 106% | HS 578T breast 98.5% | NCI/ADR-RES ovarian 74.6%

O=C1Nc2ccccc2/C1=N\c1nnc(-c2ccccc2)o1
inactive: SR leukemia 105% | RPMI-8226 leukemia 101% | OVCAR-8 ovarian 102% | OVCAR-5 ovarian 106% | OVCAR-4 ovarian 98.7% | SK-OV-3 ovarian 82.5% | IGROV1 ovarian 72.1% | HS 578T breast 90.1% | NCI/ADR-RES ovarian 95.6%

COc1ccc(N2CCN(C3=C(Cl)C(=O)c4ncccc4C3=O)CC2)cc1
inactive: RPMI-8226 leukemia 23.2% | OVCAR-8 ovarian 74.8% | OVCAR-5 ovarian 112% | OVCAR-4 ovarian 48.2% | SK-OV-3 ovarian 81% | IGROV1 ovarian 80.7% | HS 578T breast 70.2% | NCI/ADR-RES ovarian 86.6%
active: SR leukemia 0.311%

O=C1[C@@H]2Cc3c([nH]c4ccccc34)[C@@H](c3ccc(Cl)cc3)N2C(=O)CN1C1CCN(Cc2c(F)cccc2F)CC1
active: SR leukemia -4.42%
inactive: RPMI-8226 leukemia 12.5% | OVCAR-8 ovarian 43.7% | OVCAR-5 ovarian 59.4% | OVCAR-4 ovarian 44.8% | SK-OV-3 ovarian 68.5% | IGROV1 ovarian 25.6% | HS 578T breast 53.8% | NCI/ADR-RES ovarian 42.5%
